The panel holds about 79,000 compounds, 15% with a hit somewhere; the sample as a whole holds those more often. Unmarked numbers belong to inactive results. Activity calls are given as the source filed them. Cut-off read from the data, not from the text of the source: active = growth inhibition above about 70%; inactive = the rest.
Columns and labels:
[1] = NCI Yeast Anticancer Drug Screen. Data for the rad50 strain (AID 155);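 note: 0% = growth of vehicle-only cultures of the same strain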; details: S. cerevisiae rad50 strain growth inhibition, stronger effect = higher value
Method in brief: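 Relative growth inhibition (compound vs vehicle) was measured in yeast with a defined repair-gene alteration.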

[2] = NCI Yeast Anticancer Drug Screen. Data for the mec2-1 strain (AID 157); details: S. cerevisiae mec2-1 strain, stronger effect = higher value
Method in brief: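 Test agents were screened against the mec2-1 yeast strain, with defined DNA repair or cell cycle alteration. Growth was scored as inhibition against vehicle-only controls.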

[3] = NCI Yeast Anticancer Drug Screen. Data for the sgs1 mgt1 strain (AID 161);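 note: 0% = growth of cultures given vehicle only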; details: S. cerevisiae sgs1 mgt1 strain, stronger effect = higher value
Method in brief: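 Genetically altered yeast, compound exposure, growth inhibition relative to vehicle.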

[4] = NCI Yeast Anticancer Drug Screen. Data for the cln2 rad14 strain (AID 165);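 note: 0% = growth equal to vehicle treated cultures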; details: S. cerevisiae cln2 rad14 strain, stronger effect = higher value
Method in brief: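 Growth of compound-exposed yeast (cln2 rad14 genotype) measured and expressed as inhibition relative to vehicle.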

[5] = NCI Yeast Anticancer Drug Screen. Data for the bub3 strain (AID 167); details: S. cerevisiae bub3 mutant strain, stronger effect = higher value
Method in brief: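 Screening used yeast with an engineered genetic alteration affecting cell cycle control. Compound-exposed cultures were compared with vehicle cultures, and reduced growth was taken as inhibition.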

[6] = NCI Yeast Anticancer Drug Screen. Data for the mlh1 rad18 strain (AID 175); details: S. cerevisiae mlh1 rad18 strain growth inhibition, stronger effect = higher value
Method in brief: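 In this whole-cell yeast screen, a strain with altered DNA damage repair is challenged with compound, and its growth is measured against matched vehicle-treated controls.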

[7] = at 5.0 µM (retest, dose inferred, filed as 0.5)
[8] = at 50.0 µM (retest, dose inferred, filed as 5.0)

Row | SMILES | growth inhibition [1, 7] | growth inhibition [1, 8] | growth inhibition ([1]; at 50.0 µM) | growth inhibition [2, 7] | growth inhibition [2, 8] | growth inhibition ([2]; at 50.0 µM) | growth inhibition [3, 7] | growth inhibition [3, 8] | growth inhibition ([3]; at 50.0 µM) | growth inhibition [4, 7] | growth inhibition [4, 8] | growth inhibition ([4]; at 50.0 µM) | growth inhibition [5, 7] | growth inhibition [5, 8] | growth inhibition ([5]; at 50.0 µM) | growth inhibition [6, 7] | growth inhibition [6, 8] | growth inhibition ([6]; at 50.0 µM)
1 | COc1ccc2c3c(c4cc(OC)c(OC)cc4c2c1)CN1CCC[C@H]1[C@@H]3O | 19% | 99% (active) | 89.4% (active) | 7% | 99% (active) | 90.6% (active) | 97% (active) | 98% (active) | 91.1% (active) | 90% (active) | 97% (active) | 88.2% (active) | 95% (active) | 98% (active) | 89.7% (active) | 98% (active) | 97% (active) | 89.2% (active)
2 | C#CC[N+](CC)(CC)CCNC(=O)CCCCCCCCCCCCCCC | 97% (active) | 99% (active) | 99.5% (active) | 81% (active) | 99% (active) | 99.7% (active) | 98% (active) | 100% (active) | 99.6% (active) | 51% | 99% (active) | 98.8% (active) | 92% (active) | 99% (active) | 99.6% (active) | 49% | 99% (active) | 99.5% (active)
3 | O=C(CCc1c[nH]c2ccccc12)c1ccccc1O | 2% | 5% | 17.5% | -1% | 14% | 22.1% | 5% | 16% | 59.3% | -13% | -18% | -21.4% | 2% | 14% | 73.8% (active) | -5% | 12% | 43.4%
4 | C=C1CC[C@@H](Br)C(C)(C)[C@]12CCC(C)(O)C(Cl)C2 (some centres not stated) | -3% | 34% | 91.7% (active) | 16% | 30% | 93.5% (active) | 10% | 44% | 92.2% (active) | 31% | 44% | 90.9% (active) | 6% | 72% (active) | 92% (active) | -25% | 41% | 91% (active)
5 | COc1ccc2nc3cc(Cl)ccc3c(NCCCN(Cc3cc(OC)c(OC)c(OC)c3)Cc3cc(OC)c(OC)c(OC)c3)c2c1 | 45% | 72% (active) | 62.4% | 29% | 58% | 34.6% | 38% | 62% | 45.6% | 32% | 43% | 33.4% | 37% | 83% (active) | 56.6% | 48% | 80% (active) | 73.5% (active)
6 | Oc1ccc(C2CCCCC2)c(O)c1 | -2% | 42% | 75.5% (active) | 2% | 53% | 61.4% | 7% | 37% | 66% | 30% | 45% | 65.8% | 7% | 66% | 67.3% | 2% | 72% (active) | 65.8%
7 | O=C1OC2=C(CCc3nc(-c4ccccc4)sc32)C(N(c2ccccc2)c2ccccc2)C1(Cl)Cl (configuration not stated) | -4% | 11% | 63.6% | -5% | 12% | 41.8% | 1% | 19% | 73% (active) | -13% | -15% | 60.1% | 0% | -3% | 49% | 2% | 9% | 68.7%
8 | CCCCCCCCCCCC(=O)N(CCOC(=O)c1ccco1)CCOC(=O)c1ccco1 | 46% | 96% (active) | 99% (active) | 43% | 99% (active) | 99% (active) | 31% | 98% (active) | 99.2% (active) | 29% | 98% (active) | 98.5% (active) | 34% | 96% (active) | 97.8% (active) | 34% | 97% (active) | 98.8% (active)
9 | C1=c2ccccc2=C2C(=C(c3ccccc3)C(c3ccccc3)=NN2c2ccccc2)S1 | -25% | -9% | -14.2% | 0% | -17% | -18.6% | -13% | -22% | -18.8% | -22% | -13% | 5.9% | -4% | 2% | -5.35% | -1% | -32% | -2.55%
10 | CCCC1(C)C(C#N)(C#N)C1(C#N)C#N | 98% (active) | 98% (active) | 98.5% (active) | 96% (active) | 99% (active) | 99.3% (active) | 98% (active) | 99% (active) | 99.3% (active) | 99% (active) | 99% (active) | 99.1% (active) | 99% (active) | 99% (active) | 99% (active) | 99% (active) | 99% (active) | 99.2% (active)
11 | O=C(Nc1nc2ccc([N+](=O)[O-])cc2s1)C(=O)C(C1OC(=O)c2ccccc21)[N+](=O)[O-] (configuration not stated) | 8% | 8% | 88.7% (active) | -7% | -7% | 87% (active) | 9% | 9% | 88.9% (active) | 13% | 13% | 67.6% | 4% | 4% | 84% (active) | 0% | 0% | 76% (active)
12 | CCCCCCCCCc1cc(O)c(O)cc1CCCCCCCCC | -8% | 80% (active) | 22.4% | -13% | 68% | 25.2% | -7% | 42% | 42.9% | -23% | 86% (active) | 54.1% | -12% | 79% (active) | 22.4% | -2% | 66% | 1.65%
13 | O=C(Nc1cccc(C(F)(F)F)c1)c1cc(Br)cc(Br)c1O | 38% | 87% (active) | 83.2% (active) | 37% | 80% (active) | 62.6% | 44% | 85% (active) | 77% (active) | 45% | 75% (active) | 67.5% | 44% | 83% (active) | 69.3% | 52% | 95% (active) | 64.1%
14 | CCC(c1ccccc1)N1C(=O)c2ccccc2S1(=O)=O (configuration not stated) | -3% | -3% | 33.4% | -2% | 22% | 14.3% | -1% | -2% | 25.3% | -6% | -3% | -19.6% | 23% | 50% | 92.2% (active) | -3% | -2% | 32.5%
15 | COc1ccc(-c2cc(=O)c3c(C)ccnc3[nH]2)cc1 | 58% | 58% | 87.2% (active) | 43% | 43% | 83.2% (active) | 54% | 54% | 82.5% (active) | 20% | 20% | 65.8% | 25% | 25% | 81.8% (active) | 39% | 39% | 81.5% (active)
16 | CSc1nc2nn(Cc3ccccc3)cc2c(=O)[nH]1 | -6% | 22% | -7.95% | 10% | 19% | -4.85% | 9% | 21% | 2.4% | 17% | 50% | -22.8% | 27% | 47% | -9.9% | 20% | 39% | 11.8%
17 | S=C(NCc1ccccc1)N/N=C/c1ccccn1 | -22% | 65% | 20.6% | 9% | 57% | 17.4% | -9% | 60% | 49.8% | 23% | 83% (active) | 62% | -22% | 72% (active) | 63.9% | 0% | 51% | 42.7%
18 | OCCOc1ccc2ccccc2c1-c1c(OCCOc2ccc3ccccc3c2-c2c(OCCO)ccc3ccccc23)ccc2ccccc12 | 0% | 22% | 36.1% | -3% | 13% | 21.5% | 1% | 29% | 36.9% | 6% | 33% | 11.7% | -2% | 14% | 24.6% | 3% | 27% | 26.4%
19 | COc1cc(C2c3cc4c(cc3C(OC3CCCCO3)C3COC(=O)C23)OCO4)cc(OC)c1OC (configuration not stated) | -2% | 19% | 31.9% | -1% | 7% | 18.6% | -10% | 11% | 23.4% | -3% | -2% | 2.35% | 4% | 30% | 54.4% | -6% | 14% | 33.9%

— PubChem BioAssay (NCI)
